Data as given in PubChem BioAssay AID623996 (NMMLSC, 2012).
Potency and affinity values are given separately. Activity calls are given as the source filed them.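 How the source made its calls: active means fitted concentration giving half the maximal Nile Red retention below 100 µM; inactive means the rest.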

The compounds below were run against Multidrug resistance protein CDR1 (Candida albicans) (UniProt P43071) (assay: CaCdr1 efflux pump inhibitor potency, dose response, singleplex, Cherry Pick2 set (AID 623996)). Details: S. cerevisiae AD/CaCDR1, Nile Red efflux inhibition, flow cytometry; series mostly up to 100 µM; efflux inhibition response: at the top concentration.
Sequence of Multidrug resistance protein CDR1 (Candida albicans) (P43071 whole entry, looked up): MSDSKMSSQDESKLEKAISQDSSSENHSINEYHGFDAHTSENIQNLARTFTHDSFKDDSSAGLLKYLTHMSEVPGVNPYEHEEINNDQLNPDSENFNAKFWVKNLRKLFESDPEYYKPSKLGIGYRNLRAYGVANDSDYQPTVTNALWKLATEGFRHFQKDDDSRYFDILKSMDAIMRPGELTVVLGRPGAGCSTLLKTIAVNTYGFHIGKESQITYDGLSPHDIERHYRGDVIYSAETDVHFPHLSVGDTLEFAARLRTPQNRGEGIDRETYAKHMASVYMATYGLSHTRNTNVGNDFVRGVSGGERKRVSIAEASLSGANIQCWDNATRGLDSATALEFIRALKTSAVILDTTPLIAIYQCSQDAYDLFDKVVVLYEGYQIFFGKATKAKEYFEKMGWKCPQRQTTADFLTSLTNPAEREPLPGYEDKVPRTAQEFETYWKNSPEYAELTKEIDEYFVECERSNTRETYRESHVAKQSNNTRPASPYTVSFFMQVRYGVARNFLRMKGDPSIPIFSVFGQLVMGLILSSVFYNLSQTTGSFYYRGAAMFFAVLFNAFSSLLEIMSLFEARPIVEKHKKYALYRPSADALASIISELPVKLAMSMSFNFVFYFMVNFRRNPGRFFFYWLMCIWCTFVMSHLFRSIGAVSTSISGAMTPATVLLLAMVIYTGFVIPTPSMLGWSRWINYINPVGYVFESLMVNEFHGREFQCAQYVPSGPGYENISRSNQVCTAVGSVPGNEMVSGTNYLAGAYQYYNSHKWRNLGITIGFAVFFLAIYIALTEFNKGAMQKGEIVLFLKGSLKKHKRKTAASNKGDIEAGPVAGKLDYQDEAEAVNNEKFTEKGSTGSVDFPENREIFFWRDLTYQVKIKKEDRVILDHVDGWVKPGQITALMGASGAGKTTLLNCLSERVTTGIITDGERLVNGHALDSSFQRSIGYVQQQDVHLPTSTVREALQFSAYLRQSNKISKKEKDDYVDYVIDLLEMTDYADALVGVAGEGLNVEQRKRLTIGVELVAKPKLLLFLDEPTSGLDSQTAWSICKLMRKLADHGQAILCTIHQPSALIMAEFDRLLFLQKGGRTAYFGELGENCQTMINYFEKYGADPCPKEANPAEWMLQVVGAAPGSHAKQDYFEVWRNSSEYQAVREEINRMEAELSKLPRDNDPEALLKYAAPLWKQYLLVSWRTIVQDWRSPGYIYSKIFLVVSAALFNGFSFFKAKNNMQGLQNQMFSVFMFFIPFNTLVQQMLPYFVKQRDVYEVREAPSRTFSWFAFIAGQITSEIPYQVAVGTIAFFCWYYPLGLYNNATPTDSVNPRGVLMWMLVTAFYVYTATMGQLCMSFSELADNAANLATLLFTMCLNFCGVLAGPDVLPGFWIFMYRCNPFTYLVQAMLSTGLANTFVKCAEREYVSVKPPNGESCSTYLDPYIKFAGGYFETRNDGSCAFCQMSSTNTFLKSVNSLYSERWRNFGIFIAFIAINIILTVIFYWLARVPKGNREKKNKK

Efflux inhibition response, inactive:
COc1cccc(N2CCN(C(=O)C3CCCN(c4ncnc5c4nc4n5CCCCC4)C3)CC2)c1 (stereo not given) -1.74%, O=C1C(Cc2ccccc2)Nc2ncnc(N3CCN(c4ccccc4)CC3)c2N1Cc1ccccc1 (stereo not given) 17.1%, Nc1ccc(C(=O)OCCc2ccccc2)cc1 -0.15%, COc1ccc(C2CC(c3ccccc3C(F)(F)F)=NN2c2ccc(S(N)(=O)=O)cc2)cc1 (stereo not given) 30.5%, O=C(Nc1ccccc1)C1=C[C@@H](c2ccc(C(F)(F)F)cc2)C[C@@H](OCCCCO)O1 1.11%, C[C@H](CO)N1C[C@H](C)[C@@H](CN(C)S(=O)(=O)c2ccccc2)Oc2c(NC(=O)Nc3ccccc3)cccc2C1=O 52.5%, COc1cc(OC)c2ccc(=O)oc2c1C(CCN1CCCCC1)c1ccc(N(C)C)cc1 (stereo not given) 2.07%, COc1cccc(-c2sc3ccc(OC)cc3c2-c2ccc(OCCN3CCOCC3)cc2)c1 96.5%, O=C(C1CCCN(c2ncnc3c2nc2n3CCCCC2)C1)N1CCN(c2ccccc2F)CC1 (stereo not given) -3.46%, CCO[C@@H]1OC(C(=O)Nc2ccccc2)=C[C@H](c2ccc(Br)cc2)[C@H]1CCCO 124%, Cc1ccc(C2CC(c3ccccc3)=NN2c2ccc(S(N)(=O)=O)cc2)cc1 (stereo not given) -0.8%, COc1cc(OC)c2ccc(=O)oc2c1C(CCN1CCCC1)c1ccc(N(C)C)cc1 (stereo not given) -1.94%, COc1ccc(O)c(C(=O)c2cnc3c(c2)CN(C)C(=O)N3)c1 0.22%, CN1Cc2cc(C(=O)c3ccccc3O)cnc2NC1=O -3.93%, NS(=O)(=O)c1ccc(N2N=C(c3ccccc3)CC2c2ccc(F)cc2)cc1 (stereo not given) 2.86%, COc1ccc([C@H]2CC(=O)C=C(c3ccnc4ccc(Cl)cc34)C2)cc1 119%, COc1ccccc1C(=O)OCCc1ccccc1 -0.84%, NS(=O)(=O)c1ccc(N2N=C(c3ccccc3)CC2c2ccccc2)cc1 (stereo not given) -3.44%, COc1ccc(CN2C(=O)C(C)Nc3ncnc(N4CCN(c5ccccc5)CC4)c32)cc1 (stereo not given) 1.03%, COc1ccc(C2CC(c3ccccc3)=NN2c2ccc(S(N)(=O)=O)cc2)cc1 (stereo not given) -4.35%, O=C(C1CCC(CNc2nc(=S)[nH]c3ccccc23)CC1)N1CCN(c2ccc(F)cc2)CC1 (stereo not given) -0.38%, Cc1cc(C)c2sc(N(CCCN(C)C)C(=O)c3ccc(Br)s3)nc2c1 18.1%, OCCN1CCN(CC/C=C2/c3ccccc3Sc3ccc(C(F)(F)F)cc32)CC1 2.54%, NC1=NC[C@H](Cc2ccccc2)N1CCCCC1CCCCC1 -3.02%, NS(=O)(=O)c1ccc(N2N=C(c3ccc(Br)cc3)CC2c2ccc(F)cc2)cc1 (stereo not given) -3.7%, O=C(C[n+]1cc(-c2ccc(F)cc2)n2c1CCC2)N1c2ccccc2Sc2ccccc21 -3.79%, O=C(CSc1nnc(Cc2cccs2)n1Cc1ccco1)Nc1ccc(Br)cc1 -1.77%, O=C(CSc1nnc(Cc2cccs2)n1Cc1ccco1)Nc1cccc(Cl)c1 -3.15%, COc1ccc(C(=O)OCCc2ccc(O)cc2)cc1 -2.8%

outcome, inactive:
CCC(=O)N1CCN(c2ccc(Cl)cc2NC(=O)c2ccc3c(c2)OCCO3)CC1
